The record followed here is PubChem BioAssay (NCI).

Among the test systems are NCI-H23 lung; NCI-H226 lung; NCI-H322M lung; HOP-62 NSCLC; NCI-H460 lung; HOP-92 NSCLC; NCI-H522 lung; A549/ATCC NSCLC; 786-0 renal; COLO 205 colon; DU-145 prostate; K-562 leukemia; MALME-3M melanoma; MDA-MB-231 breast; RXF 393 renal; SF-268 CNS; SF-295 CNS; SF-539 CNS; UACC-257 melanoma; M14 melanoma.
Assay in all cases: NCI-60 one-dose screen, 48 h (100 = growth as untreated, 0 = no growth, -100 = all killed)
What all share (details): 10 µM

About 83,000 compounds went through this panel and 20% of them were active in at least one assay; those are over-represented in the sample as a whole.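 Note: values are percent growth. 100 is the growth of untreated cells, values between 100 and 0 indicate rising inhibition; between -100 and 0 indicates cell death.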 A number with no mark means an inactive call. Activity calls are given as the source filed them. How the source made its calls: active means growth percent below 10; inactive means the rest.

Turning to `COc1cc2cc(OC(C)=O)c3cc4c(cc3c2c(OC)c1OC)OCO4`, the growth in the assay on NCI-H23 lung was 91.9%; with NCI-H226 lung it was 94.7%; in the assay with NCI-H322M lung it was 95.4%; in the assay on HOP-62 NSCLC, 91.5%; in the assay with NCI-H460 lung, 103%; in the assay on HOP-92 NSCLC it was 96.3%. Moreover, the growth with NCI-H522 lung was 97.6%; in the assay on A549/ATCC NSCLC, 106%; with 786-0 renal, 106%; in the assay with COLO 205 colon, 106%; in the assay on DU-145 prostate it was 98.8%; with K-562 leukemia, 107%. Also, the growth was 98.4% with MALME-3M melanoma; 108% in the assay with MDA-MB-231 breast; 94.6% with RXF 393 renal; 97.9% with SF-268 CNS; 93% in the assay on SF-295 CNS; 103% in the assay with SF-539 CNS. In addition, the growth in the assay on UACC-257 melanoma is 105%; with M14 melanoma, 96.5%.

In the case of `CCN(CC)c1ccc2nc3ccc(=[N+](CC)CC)cc-3oc2c1`, the growth is -46.2% (active) with NCI-H23 lung; -46.9% (active) in the assay on NCI-H226 lung; 10.7% in the assay on NCI-H322M lung; 1.25% (active) in the assay with HOP-62 NSCLC; 6.72% (active) with NCI-H460 lung; 15.7% in the assay on HOP-92 NSCLC. Further, the growth in the assay with NCI-H522 lung is -29.6% (active); in the assay with A549/ATCC NSCLC it was 18.5%; in the assay with 786-0 renal, 34.9%; in the assay on COLO 205 colon it was -69.9% (active); with DU-145 prostate, 37.6%; with K-562 leukemia it was 21%. The growth with MALME-3M melanoma was -48.6% (active); in the assay with MDA-MB-231 breast it was -12.1% (active); in the assay on RXF 393 renal, 53.1%; with SF-268 CNS it was 13.9%; in the assay with SF-295 CNS, 1.09% (active); with SF-539 CNS, 21.2%. Further, the growth is -55.8% (active) in the assay with UACC-257 melanoma and -34.1% (active) in the assay on M14 melanoma.

Turning to `O=C(Cc1nc2ccc([N+](=O)[O-])cc2nc1CC(=O)c1ccccc1)c1ccccc1`, the growth in the assay on NCI-H23 lung is 43.9%; in the assay on NCI-H226 lung, 68%; in the assay with NCI-H322M lung, 61%; in the assay with HOP-62 NSCLC, 79.8%; in the assay on NCI-H460 lung it was 52.9%; in the assay with HOP-92 NSCLC, 71.5%. Besides, the growth with NCI-H522 lung is 31.5%; in the assay on A549/ATCC NSCLC, 58.8%; with 786-0 renal, 42%; in the assay with COLO 205 colon, 91.3%; in the assay with DU-145 prostate, 50.6%; in the assay with K-562 leukemia, 43.8%. The growth is 46.8% with MALME-3M melanoma; 89.1% with RXF 393 renal; 73.9% with SF-268 CNS; 53% in the assay with SF-295 CNS; 18.3% in the assay on SF-539 CNS; 86.9% in the assay with UACC-257 melanoma. Also, the growth with M14 melanoma was 48.4%.

As to `O=c1cc(-c2ccccc2)oc2c1ccc1ccccc12`, the growth in the assay on NCI-H23 lung was 85.2%; in the assay on NCI-H226 lung, 86.3%; in the assay on NCI-H322M lung, 96%; in the assay with HOP-62 NSCLC, 99.5%; in the assay on NCI-H460 lung, 97.1%; with HOP-92 NSCLC it was 50.5%. For the same compound, the growth with NCI-H522 lung is 79.3%; with A549/ATCC NSCLC, 73.6%; with 786-0 renal it was 99.4%; with COLO 205 colon it was 85.8%; in the assay on DU-145 prostate, 102%; in the assay with K-562 leukemia it was 102%. For the same compound, the growth with MALME-3M melanoma is 146%; with MDA-MB-231 breast, 88.4%; with RXF 393 renal it was 90.8%; in the assay with SF-268 CNS it was 101%; in the assay with SF-295 CNS, 98%; in the assay on SF-539 CNS it was 81.2%. Further, the growth in the assay on UACC-257 melanoma was 97.3%; in the assay on M14 melanoma, 98.9%.

For `CC(=O)Cc1cc(-c2cc(CC(C)=O)[nH]n2)n[nH]1`, the growth in the assay on NCI-H23 lung is 102%; with NCI-H226 lung it was 99.3%; in the assay on NCI-H322M lung it was 96.2%; in the assay on HOP-62 NSCLC, 95.1%; in the assay with NCI-H460 lung, 105%; in the assay with HOP-92 NSCLC, 104%. In addition, the growth in the assay with NCI-H522 lung is 95.8%; in the assay on A549/ATCC NSCLC, 102%; in the assay on 786-0 renal, 103%; in the assay on COLO 205 colon it was 110%; in the assay on DU-145 prostate, 107%; in the assay with K-562 leukemia it was 99.5%. The growth was 94.6% with MALME-3M melanoma; 103% in the assay on RXF 393 renal; 98.5% with SF-268 CNS; 94.7% in the assay on SF-295 CNS; 98% in the assay with SF-539 CNS; 93% in the assay on UACC-257 melanoma. In addition, the growth with M14 melanoma is 99.5%.

Consider `O=C(CN1CCNCC1)N1CCOCC1`, for which the growth in the assay on NCI-H23 lung was 93.3%; in the assay with NCI-H226 lung it was 116%; in the assay with NCI-H322M lung it was 106%; with HOP-62 NSCLC it was 103%; in the assay on NCI-H460 lung, 117%; in the assay on HOP-92 NSCLC, 103%. The growth is 111% in the assay on NCI-H522 lung; 95.4% with A549/ATCC NSCLC; 101% in the assay on 786-0 renal; 110% with COLO 205 colon; 130% in the assay on DU-145 prostate; 97.5% with K-562 leukemia. Also, the growth is 96.3% in the assay on MALME-3M melanoma; 110% in the assay with MDA-MB-231 breast; 123% in the assay on RXF 393 renal; 110% in the assay with SF-268 CNS; 102% with SF-295 CNS; 99.5% in the assay on SF-539 CNS. In addition, the growth in the assay on UACC-257 melanoma is 109%; in the assay on M14 melanoma, 103%.

In the case of `O=c1c2ccccc2c(Br)c(Br)c2ccccc12`, the growth is 78.1% in the assay on NCI-H23 lung; 74.2% in the assay on NCI-H226 lung; 119% in the assay with NCI-H322M lung; 112% in the assay on HOP-62 NSCLC; 116% in the assay with NCI-H460 lung; 83.7% in the assay with HOP-92 NSCLC. Besides, the growth with NCI-H522 lung was -33.9% (active); in the assay on A549/ATCC NSCLC it was 95.1%; with 786-0 renal, 84.3%; in the assay with COLO 205 colon, 55%; in the assay with DU-145 prostate, 114%; in the assay with K-562 leukemia it was 52.6%. Also, the growth with MALME-3M melanoma is 94.7%; in the assay with MDA-MB-231 breast it was 115%; with RXF 393 renal, 48%; in the assay with SF-268 CNS, 110%; with SF-295 CNS it was 99.4%; in the assay on SF-539 CNS, 98.6%. Also, the growth with UACC-257 melanoma is 66.2%; with M14 melanoma, 5.89% (active).

As for `N#Cc1c(N)sc(=S)c2c1CCCC2`, the growth is 101% with NCI-H23 lung; 104% in the assay with NCI-H226 lung; 123% with NCI-H322M lung; 104% in the assay with HOP-62 NSCLC; 115% in the assay on NCI-H460 lung; 103% in the assay on HOP-92 NSCLC. Besides, the growth in the assay with NCI-H522 lung was 102%; in the assay with A549/ATCC NSCLC, 105%; with 786-0 renal it was 104%; in the assay with COLO 205 colon it was 111%; in the assay with DU-145 prostate it was 113%; with K-562 leukemia, 113%. The growth in the assay on MALME-3M melanoma is 119%; in the assay on MDA-MB-231 breast, 111%; in the assay with RXF 393 renal, 118%; with SF-268 CNS, 104%; with SF-295 CNS, 110%; with SF-539 CNS, 110%. The growth was 110% in the assay on UACC-257 melanoma and 116% in the assay with M14 melanoma.
